Active and inactive are the calls of the source. The calls were made as follows: active = hit-call score of the fitted dose curve at least 0.9, where 1 is the maximum; inactive = score below 0.9.
Experiments:
[1] = ATG_CRE_CIS: Attagene CIS-FACTORIAL HepG2 Assay for human cAMP Responsive Element (CRE) binding protein 3 (AID 2282926); details: HepG2 CRE cis-reporter, Attagene multiplexed mRNA; actives raise or lower the signal
Method in brief: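 Cells carrying cis-regulated reporter constructs respond through their own endogenous factors. After 24 h treatment, RNA is reverse-transcribed, amplified, labelled and sized by capillary electrophoresis; up- and down-regulation are both scored against vehicle.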

[2] = biological target: CCAAT/enhancer-binding protein beta (Homo sapiens) (UniProt P17676); test: ATG_C_EBP_CIS: Attagene CIS-FACTORIAL HepG2 Assay for human CCAAT/Enhancer Binding Protein (C/EBP) beta (AID 2282927); details: HepG2 Attagene cis-factorial transcription factor reporter; actives raise or lower the signal
CCAAT/enhancer-binding protein beta (Homo sapiens), sequence (P17676 whole entry, looked up, the tested form may be a part): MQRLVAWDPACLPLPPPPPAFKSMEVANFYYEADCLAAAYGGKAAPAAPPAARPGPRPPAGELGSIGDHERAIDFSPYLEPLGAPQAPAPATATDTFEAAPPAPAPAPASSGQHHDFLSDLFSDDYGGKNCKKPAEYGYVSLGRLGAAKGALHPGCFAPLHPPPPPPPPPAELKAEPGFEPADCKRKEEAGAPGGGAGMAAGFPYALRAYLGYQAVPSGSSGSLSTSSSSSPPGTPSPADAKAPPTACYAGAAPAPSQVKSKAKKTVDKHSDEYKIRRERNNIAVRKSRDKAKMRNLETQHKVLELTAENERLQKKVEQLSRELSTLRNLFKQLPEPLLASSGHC
Method in brief: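 Endogenous C/EBPb-driven reporter transcripts measured in transfected human HepG2 cells at 24 h via RT-PCR and capillary electrophoresis of labelled fragments. Activity fitted in both directions relative to DMSO baseline.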

[3] = ATG_CMV_CIS: Attagene CIS-FACTORIAL HepG2 Assay for human CMV (Internal Marker) (AID 2282928); details: HepG2 CMV promoter reporter, transcription factor profiling; actives raise or lower the signal;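 also: endpoint acts as a background internal control marker rather than a target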
Method in brief: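 24 h chemical treatment, HepG2 with transient multi-reporter transfection; RNA → oligo(dT) RT → PCR → 6-FAM extension → HpaI digest → CE fluorescence. Bidirectional fit, DMSO negative control.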

[4] = ATG_DR4_LXR_CIS: Attagene CIS-FACTORIAL HepG2 Assay for human Liver X Receptor (LXR), DR4 submotif (AID 2282929); details: HepG2 Attagene DR4 cis-reporter, mRNA transcription; actives raise or lower the signal
Method in brief: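 DR4 cis-reporter in HepG2, 24 h exposure. Detection: RT-PCR, 6-FAM labelling, CE fragment analysis. Endpoint fitted bidirectionally, DMSO = baseline.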

[5] = biological target: Aryl hydrocarbon receptor (Homo sapiens) (UniProt P35869); test: ATG_Ahr_CIS: Attagene CIS-FACTORIAL HepG2 Assay for human Aryl Hydrocarbon Receptor (Ahr) (AID 2282930); details: HepG2 AhR cis-factorial reporter transcription; actives raise or lower the signal
Aryl hydrocarbon receptor (Homo sapiens), sequence (P35869 whole entry, looked up): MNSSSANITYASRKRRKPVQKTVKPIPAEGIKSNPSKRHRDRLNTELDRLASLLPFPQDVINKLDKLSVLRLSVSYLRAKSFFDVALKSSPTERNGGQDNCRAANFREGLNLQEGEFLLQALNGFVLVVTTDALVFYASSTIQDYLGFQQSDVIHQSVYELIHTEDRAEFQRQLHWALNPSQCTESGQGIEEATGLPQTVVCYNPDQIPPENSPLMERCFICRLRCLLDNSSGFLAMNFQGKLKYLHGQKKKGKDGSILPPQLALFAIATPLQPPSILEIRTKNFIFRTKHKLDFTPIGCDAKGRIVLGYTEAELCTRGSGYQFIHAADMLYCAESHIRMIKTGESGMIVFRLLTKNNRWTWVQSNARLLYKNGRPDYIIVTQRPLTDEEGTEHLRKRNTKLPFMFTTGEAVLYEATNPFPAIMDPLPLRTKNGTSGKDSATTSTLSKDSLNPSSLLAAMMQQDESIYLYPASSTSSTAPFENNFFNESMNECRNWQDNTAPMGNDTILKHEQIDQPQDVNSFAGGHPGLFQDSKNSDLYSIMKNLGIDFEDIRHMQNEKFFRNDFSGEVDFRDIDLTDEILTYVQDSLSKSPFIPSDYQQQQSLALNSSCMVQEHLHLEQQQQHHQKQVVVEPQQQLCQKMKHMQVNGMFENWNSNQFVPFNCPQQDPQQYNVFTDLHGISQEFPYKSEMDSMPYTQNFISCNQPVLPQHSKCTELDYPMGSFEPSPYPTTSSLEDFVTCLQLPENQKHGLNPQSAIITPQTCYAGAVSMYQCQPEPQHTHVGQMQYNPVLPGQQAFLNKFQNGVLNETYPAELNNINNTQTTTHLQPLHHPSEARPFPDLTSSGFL
Method in brief: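 Reporter mRNA levels, quantified by RT-PCR and fluorescent capillary electrophoresis, reflect endogenous AhR transcriptional activity in HepG2 cells carrying transfected cis-promoter reporter constructs. Readout at 24 h post-dose; gain or loss fitted against DMSO baseline.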

[6] = ATG_AP_1_CIS: Attagene CIS-FACTORIAL HepG2 Assay for human Activator Protein 1 (AP-1) (AID 2282931); details: HepG2 Attagene cis-factorial AP-1 reporter mRNA; actives raise or lower the signal
Method in brief: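 Cis-regulated reporter units transiently expressed in HepG2 report endogenous transcription-factor activity. Signal: reporter mRNA at 24 h, via RT-PCR and fluorescent capillary electrophoresis. Endpoint derived by bidirectional fitting, DMSO as negative control.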

[7] = ATG_AP_2_CIS: Attagene CIS-FACTORIAL HepG2 Assay for human Activator Protein 2 (AP-2) (AID 2282932); details: HepG2 AP-2 cis-reporter, Attagene transcription factor profiling; actives raise or lower the signal
Method in brief: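 Transiently transfected HepG2 cells are exposed to chemical for 24 h. Reporter transcripts are then measured as fluorescence following RT-PCR and capillary separation, and gain- or loss-of-signal is fitted relative to DMSO.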

[8] = biological target: Retinoic acid receptor alpha (Homo sapiens) (UniProt P10276); test: ATG_DR5_RAR_CIS: Attagene CIS-FACTORIAL HepG2 Assay for human Retinoic Acid Receptor Alpha (RARE), DR5 submotif (AID 2282934); details: HepG2 Attagene cis-factorial RARE DR5 reporter, mRNA; actives raise or lower the signal
Retinoic acid receptor alpha (Homo sapiens), sequence (P10276 whole entry, looked up): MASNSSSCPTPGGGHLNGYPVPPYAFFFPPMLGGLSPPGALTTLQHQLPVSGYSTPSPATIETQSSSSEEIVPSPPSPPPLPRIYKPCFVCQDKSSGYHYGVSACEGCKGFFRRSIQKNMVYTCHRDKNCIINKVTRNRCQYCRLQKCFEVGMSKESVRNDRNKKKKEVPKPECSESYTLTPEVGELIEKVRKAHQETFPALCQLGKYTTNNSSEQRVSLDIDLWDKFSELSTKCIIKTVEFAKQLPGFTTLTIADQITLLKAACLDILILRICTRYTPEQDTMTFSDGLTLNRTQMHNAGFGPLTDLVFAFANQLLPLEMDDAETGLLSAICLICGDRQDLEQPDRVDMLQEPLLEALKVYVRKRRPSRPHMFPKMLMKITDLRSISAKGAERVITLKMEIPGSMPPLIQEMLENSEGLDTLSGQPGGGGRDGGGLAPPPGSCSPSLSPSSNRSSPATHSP
Method in brief: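 Reporter transcripts from a DR5-regulated unit, measured via RT-PCR plus capillary electrophoresis, reflect endogenous RAR activity in transiently transfected human HepG2 liver cells. Exposure lasted 24 h; gain or loss of signal scored against DMSO.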

[9] = biological target: Transcription factor E2F1 (Homo sapiens) (UniProt Q01094); test: ATG_E2F_CIS: Attagene CIS-FACTORIAL HepG2 Assay for human E2F Transcription Factor 1 (AID 2282935); details: HepG2 Attagene cis-reporter, E2F reporter RNA transcripts; actives raise or lower the signal
Transcription factor E2F1 (Homo sapiens), sequence (Q01094 whole entry, looked up): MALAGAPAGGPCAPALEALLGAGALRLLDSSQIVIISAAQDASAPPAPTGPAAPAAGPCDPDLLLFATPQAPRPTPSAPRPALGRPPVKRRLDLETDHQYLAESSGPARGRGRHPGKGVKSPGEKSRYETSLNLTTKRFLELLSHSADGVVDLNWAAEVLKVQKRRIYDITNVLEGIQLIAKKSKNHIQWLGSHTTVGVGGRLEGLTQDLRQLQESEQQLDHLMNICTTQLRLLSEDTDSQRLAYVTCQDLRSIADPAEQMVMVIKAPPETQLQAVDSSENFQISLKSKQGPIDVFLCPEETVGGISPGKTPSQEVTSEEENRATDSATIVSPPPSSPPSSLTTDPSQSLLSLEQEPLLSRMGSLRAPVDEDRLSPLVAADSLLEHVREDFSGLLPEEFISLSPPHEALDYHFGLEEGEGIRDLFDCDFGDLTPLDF
Method in brief: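 Fluorescent RT-PCR products, digested with HpaI for 2 h at 37 C, are separated by capillary electrophoresis. Source RNA comes from transfected HepG2 cultures treated for 24 h.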

[10] = ATG_E_Box_CIS: Attagene CIS-FACTORIAL HepG2 Assay for human Enhancer Box (E-box) (AID 2282936); details: HepG2 E-box cis-reporter transcription, actives raise or lower the signal
Method in brief: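 Fluorescent reporter fragments separated by capillary electrophoresis gave the signal; mRNA came from HepG2 cells transfected with cis-element reporters and treated 24 h. Curves fitted bidirectionally relative to DMSO controls.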

[11] = ATG_EGR_CIS: Attagene CIS-FACTORIAL HepG2 Assay for human Early Growth Response 1 (EGR1) (AID 2282938); details: HepG2 Attagene CIS-FACTORIAL EGR reporter mRNA; actives raise or lower the signal
Method in brief: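 Endpoint derived by bidirectional fitting versus DMSO vehicle. Method: cis-promoter reporter units transfected into HepG2, 24 h dosing, RNA isolation, RT-PCR with 6-FAM primer extension and HpaI digestion, then capillary electrophoresis fluorescence detection.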

[12] = ATG_BRE_CIS: Attagene CIS-FACTORIAL HepG2 Assay for human Bone Morphogenetic Protein (BMP) Response Element (BRE) (AID 2282933); details: HepG2 BMP response element reporter, Attagene transcription factor profiling; actives raise or lower the signal
Method in brief: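 Transient MRTU transfection of human HepG2 liver cells; 24 h compound treatment; total RNA isolated, reverse-transcribed, PCR-amplified, 6-FAM labelled, HpaI-cut, capillary electrophoresis. DMSO = negative control/baseline, bidirectional fit.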

[13] = ATG_M_61_CIS: Attagene CIS-FACTORIAL HepG2 Assay for M61 Transcription Factor (Internal Marker) (AID 2282937); details: HepG2 Attagene CIS-FACTORIAL M61 internal marker reporter; actives raise or lower the signal
Method in brief: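 Background-control endpoint: HepG2 cells with cis-regulated reporter constructs, 24 h exposure, reporter mRNA detected via fluorescent primer extension and capillary electrophoresis; values from bidirectional fitting with DMSO baseline.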

CCC(C)(C#N)N=NC(C)(C#N)CC (centres undefined)
outcome [1]: inactive
outcome [2]: inactive
outcome [3]: inactive
outcome [4]: inactive
outcome [5]: inactive
outcome [6]: inactive
outcome [7]: inactive
outcome [8]: inactive
outcome [9]: inactive
outcome [10]: inactive
outcome [11]: inactive

[F][Sn]([c]1ccccc1)([c]1ccccc1)[c]1ccccc1
AC50 [1]: 0.321 µM (active)
AC50 [2]: 2.15 µM (active)
AC50 [3]: 334 nM (active)
AC50 [4]: 528 nM (active)
AC50 [5]: 329 nM (active)
AC50 [7]: 1.84 µM (active)
outcome [12]: inactive
outcome [8]: inactive
outcome [9]: inactive
AC50 [10]: 593 nM (active)
outcome [13]: inactive
AC50 [11]: 336 nM (active)

Brc1c(Br)c(Br)c(Oc2c(Br)c(Br)c(Br)c(Br)c2Br)c(Br)c1Br
outcome [1]: inactive
outcome [2]: inactive
outcome [3]: inactive
outcome [4]: inactive
outcome [5]: inactive
outcome [6]: inactive
outcome [7]: inactive
outcome [8]: inactive
outcome [9]: inactive
outcome [10]: inactive
outcome [13]: inactive
outcome [11]: inactive

CCCCC(CC)COC(=O)Cl (centres undefined)
outcome [1]: inactive
outcome [2]: inactive
outcome [3]: inactive
outcome [4]: inactive
outcome [5]: inactive
outcome [7]: inactive
outcome [12]: inactive
outcome [8]: inactive
outcome [9]: inactive
outcome [10]: inactive
outcome [13]: inactive

Fc1cccc(Cl)c1CCl
AC50 [1]: 41.8 µM (active)
outcome [2]: inactive
outcome [3]: inactive
outcome [4]: inactive
outcome [5]: inactive
outcome [6]: inactive
outcome [7]: inactive
outcome [12]: inactive
outcome [9]: inactive
outcome [13]: inactive
outcome [11]: inactive

CCCCOP(=O)(CCCC)OCCCC
outcome [1]: inactive
outcome [2]: inactive
outcome [3]: inactive
outcome [4]: inactive
outcome [5]: inactive
outcome [6]: inactive
outcome [7]: inactive
outcome [8]: inactive
outcome [9]: inactive
outcome [10]: inactive
outcome [13]: inactive
outcome [11]: inactive

Source: PubChem BioAssay (EPA / NIEHS)
